Data: PubChem BioAssay (Tox21)
Results filed as inconclusive are left out. The source made the active and inactive calls. Calls follow the shape of the full dose curve.

molecular target: D(2) dopamine receptor (Homo sapiens) (UniProt P14416); assay: Dopamine D2 receptor (DRD2) small molecule agonists, cell-based qHTS assay (AID 1963594); conditions: HEK293-DRD2 cAMP HTRF, agonist mode, 30 min; series mostly up to 92.4 µM; activation: at the top concentration; also: nearly all actives have a fitted effect of over 35% in size
Description: National Center for Advancing Translational Sciences [NCATS]
Division of Preclinical Innovation [DPI]
U.S. Environmental Protection Agency [EPA]
National Institutes of Environmental Health Sciences [NIEHS]
National Toxicology Program [NTP]
U.S. Food and Drug Administration [FDA]
DRD2 is the D2 subtype of the dopamine receptor, which is coupled to Gi subtype of G protein-coupled receptor. This G protein-coupled receptor inhibits adenylyl cyclase activity. The DRD2-HEK293 cell line stably expressing D2 dopamine receptor can be used for screening agonists and antagonists of interactions between D2 and its ligands. The Hek293-DRD2 cAMP assay is based on HTRF technology. It measures changes of cAMP accumulation in response to Gi coupled GPCR activation or inhibition.
Tox21 Assay Protocol Summary:
DRD2-Hek293 cells were dispensed at 600 cells/3uL/well in 1536-well white plates using a Multidrop Dispenser. After the assay plates were incubated at a 37 C/5% CO2 incubator for 24 h, 1 uL of Ro20-1724 at final concentration of 0.1 mM was transferred to the assay plate by a Flying Reagent Dispenser. Following Ro20-1724 addition, 23 nL of compound dissolved in DMSO, positive controls or DMSO only was added to the assay plates via Wako pintool station. The assay plates were incubated at room temperature for 10 min. Next, 1 uL of NKH477 at 200nM was added into the plates. After the assay plates were incubated at room temperature for an additional 30 min, 2.5 ul/well of cAMP-d2 and 2.5 ul/well of anti-cAMP-cryptate were added respectively into the assay plates using a Flying Reagent Dispenser. The plates were incubated at room temperature for 1 h. The fluorescence intensity in the plates was measured at 340 nm excitation and 665 & 620 nm emission by an Envision plate reader.
% is scaled to controls: 0 for no effect and ±100 for the full control effect.

D(2) dopamine receptor (Homo sapiens), sequence (P14416 whole entry, looked up): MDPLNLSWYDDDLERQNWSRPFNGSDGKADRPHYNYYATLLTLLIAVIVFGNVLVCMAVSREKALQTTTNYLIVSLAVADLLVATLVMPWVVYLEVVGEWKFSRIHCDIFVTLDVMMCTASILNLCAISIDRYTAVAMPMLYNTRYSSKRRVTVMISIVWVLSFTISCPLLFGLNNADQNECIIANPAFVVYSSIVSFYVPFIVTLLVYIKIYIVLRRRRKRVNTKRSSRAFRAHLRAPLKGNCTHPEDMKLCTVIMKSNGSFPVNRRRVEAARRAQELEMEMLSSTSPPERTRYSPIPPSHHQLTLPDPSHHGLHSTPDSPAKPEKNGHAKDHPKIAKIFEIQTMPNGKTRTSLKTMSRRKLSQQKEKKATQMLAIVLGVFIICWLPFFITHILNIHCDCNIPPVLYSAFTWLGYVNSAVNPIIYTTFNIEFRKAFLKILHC

Row | SMILES | activation
1 | Cc1cccc2sc3nncn3c12 | -5.51% (inactive)
2 | C[N+]1(CCF)[C@@H]2CC[C@H]1CC(OC(=O)C(O)(c1ccccc1)c1ccccc1)C2 (stereo not given in full) | -8.46% [at 42.5 µM] (inactive)
3 | CCCCC(CC)COC(=O)OOC(C)(C)C (stereo not given) | 4.58% (inactive)
4 | CCCCN(CCCC)C(=S)S | -1.32% (inactive)
5 | CCCCC(CC)COP(=O)(Oc1ccccc1)Oc1ccccc1 (stereo not given) | -7.79% (inactive)
6 | CNC(=O)O/N=C(\C)C(C)S(C)(=O)=O (stereo not given) | -3.51% [at 872 µM] (inactive)
7 | Oc1ccc(C2(c3ccc(O)cc3)c3ccccc3-c3ccccc32)cc1 | -11.5% (inactive)
8 | CCN[C@H](C)Cc1cccc(C(F)(F)F)c1 | 10.1% (inactive)
9 | CN=CNc1ccc(C)cc1C | 9.94% (inactive)
10 | C=CC(=O)OCCN(C)C | -0.0027% (inactive)
11 | C=C(Cl)Cl | -5.02% (inactive)
12 | [O-][Cl+3]([O-])([O-])O | -5.66% (inactive)
13 | CCCCCl | 3.22% (inactive)
14 | O=C(O)c1cc(I)cc(I)c1I | 10.1% (inactive)
15 | CCCCCCCCBr | -0.799% (inactive)
16 | [CH3][Hg][Cl] | -0.108% (inactive)
17 | CCC(=O)c1ccc(Cl)cc1 | -6.6% (inactive)
18 | Cc1ccc2c(c1)C1CN(C)CCC1N2 (stereo not given) | -2.85% [at 19 µM] (inactive)
19 | O.O.O.O.O.O.O.O=S(=O)([O-])[O-].[Co+2] | 1.98% (inactive)
20 | CC(=O)[O-].CC(=O)[O-].O.O.[Zn+2] | 2.15% (inactive)

Row | SMILES | activation
21 | O=C(CCCN1CCC(n2c(=O)[nH]c3ccccc32)CC1)c1ccc(F)cc1 | -4.23% [at 42.5 µM] (inactive)
22 | C[As+](C)(C)CC(=O)[O-] | -0.046% (inactive)
23 | CCN(CC)C(C)C(=O)c1ccccc1 (stereo not given) | -2.07% [at 42.5 µM] (inactive)
24 | CC(C)(C)OC(=O)c1ncn2c1[C@@H]1CCCN1C(=O)c1c(Br)cccc1-2 | 3.92% [at 42.5 µM] (inactive)
25 | C#CC1(O)CCCCC1 | -0.257% (inactive)
26 | O=C(O)C(Br)(Br)Br | -1.13% (inactive)
27 | Cc1ccc(OP(=O)(Oc2ccccc2)Oc2ccccc2)cc1 | -3.68% (inactive)
28 | CCC(CC)(CNC(=O)CCCO)c1cccc(OC)c1 | -23.5% [at 42.5 µM] (inactive)
29 | CC(=O)[O-].CC(=O)[O-].CC(=O)[O-].[Cr+3] | 1.17% (inactive)
30 | CCCCOP(=O)(O)OCCCC | 3.74% (inactive)
31 | Cc1cc(C)c(C(=O)P(=O)(C(=O)c2c(C)cc(C)cc2C)c2ccccc2)c(C)c1 | -4.37% (inactive)
32 | C=C(C)C(=O)OCCCCOC(=O)C(=C)C | -10.7% (inactive)
33 | O=C(Nc1ccccc1)Nc1cnns1 | -10.4% (inactive)
34 | BrCC(Br)(Br)Br | -0.393% (inactive)
35 | CC1(C)COP(Oc2ccccc2)OC1 | -0.809% (inactive)
36 | N#Cc1c2ccccc2cc2ccccc12 | 2% (inactive)
37 | O=[N+]([O-])c1ccccc1Cl | 0.172% (inactive)
38 | Cc1cc(C)c(C(=O)P(=O)(c2ccccc2)c2ccccc2)c(C)c1 | -4.88% (inactive)
39 | [Cl-].[Cl-].[Sn+2] | 0.966% (inactive)
40 | N#C/C=C/C#N | 0.255% (inactive)
